High-throughput results from PubChem BioAssay.
Hits are enriched below; roughly 17% of the tested compounds scored in any of these assays.
DT40 TDP1 CPT: qHTS for Inhibitors of human tyrosyl-DNA phosphodiesterase 1 (TDP1): qHTS in cells in presence of CPT; 12% of 420,000 active; chicken DT40 Tdp1-/-;hTDP1 cells + 20 nM CPT, ATP luminescence, 48 h; Potency, µM (titrated, usually from 46.2 µM), for inactives: at the top dose activity change, negative = growth inhibition, actives largely listed as inhibitors; further: on the % scale 0 is the no-effect control and ±100 the full control effect; nearly all actives have a fitted effect of over 55% in size
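Cell growth measured by CellTiter-Glo luminescence after a minimum 48 h, 37 C compound exposure with 20 nM CPT in Tdp1-knockout DT40 cells stably expressing hTDP1, seeded 400/well; qHTS titration format.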
ClpP mod: qHTS Assay for Activators of ClpP; ATP-dependent Clp protease proteolytic subunit (Bacillus subtilis (strain 168)), P80244; purified B. subtilis ClpP, FRET peptide cleavage, 20 min; Potency, µM (titrated, usually from 57.5 µM), for the others: at the top dose activity change, negative = active; 1.9% of 340,000 active; AID 651965, 2013; active means well fitted falling curve with a large enough effect; inconclusive means small, poorly fitted or top-dose-only effect; inactive means no such curve, though single readings can be large or run the other way; further: the source files actives as falling curves though it sought activators and does not explain the sign; nearly all actives have a fitted effect of over 65% in size
Target sequence (P80244 whole entry, looked up): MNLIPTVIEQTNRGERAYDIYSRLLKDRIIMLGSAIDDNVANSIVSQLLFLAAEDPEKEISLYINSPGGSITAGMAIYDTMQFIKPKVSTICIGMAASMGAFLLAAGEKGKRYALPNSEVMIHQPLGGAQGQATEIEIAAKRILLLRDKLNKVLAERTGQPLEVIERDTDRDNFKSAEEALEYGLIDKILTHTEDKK
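Purified B. subtilis ClpP, 10 microg/mL final in Tris/HCl pH8 with KCl, BSA, glycerol and Tween-20, cleaved an Abz/nitrotyrosine-quenched decapeptide. Fluorescence (ex 320, em 430) was read at 0 and 20 min at room temperature. Delta was normalized to 5.8 microM ADEP and DMSO/no-enzyme controls.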
TDP1 block: qHTS Assay for Inhibitors of Tyrosyl-DNA Phosphodiesterase (TDP1) | Tyrosyl-DNA phosphodiesterase 1 (Homo sapiens), Q9NUW8 | recombinant TDP1, AlphaScreen DNA substrate cleavage | Potency, µM (series often up to 130 µM), for the others: at the highest dose activity change, negative = inhibition, most hits filed as inhibitors | 0.28% of 350,000 active | AID 485290, 2010; further: on the % scale 0 is the no-effect control and ±100 the full control effect; nearly all actives have a fitted effect of over 40% in size
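Recombinant E. coli-expressed Tdp1 (1 nM) preincubated with compound 15 min at RT, then 5'-biotin/3'-phosphotyrosine-FITC DNA substrate (15 nM) added for 5 min. AlphaScreen beads (10 ug/ml) added, 10 min RT; tyrosine-FITC cleavage read as signal loss.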
DT40 TDP1 no CPT: qHTS for Inhibitors of human tyrosyl-DNA phosphodiesterase 1 (TDP1): qHTS in cells in absence of CPT; DT40 Tdp1-/- hTDP1 cells, no CPT, ATP luminescence, 48 h; Potency, µM (top dose mostly 46.2 µM), for inactives: at the top dose activity change, negative = growth inhibition, hits mostly inhibitors; 15% of 420,000 active; AID 686978, 2013; further: on the % scale 0 is the no-effect control and ±100 the full control effect; nearly all actives have a fitted effect of over 55% in size
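No-CPT arm: Tdp1-/-;hTDP1 DT40 cells (400/well) plus compounds, incubated ≥48 hr at 37 °C. Readout CellTiter-Glo luminescence.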
Numbers without * were called inactive; ? = inconclusive; . = no result shown; [ ] = remark or other dose. Unless noted, the call rests on the fitted dose curve; in most records, active means well fitted curve in the direction sought with a large enough effect; inconclusive means small, poorly fitted or top-dose-only effect, or another doubt; inactive means no such curve, though single readings can be large; an effect the other way counts as inactive or inconclusive. Potency means the concentration at half of the fitted maximal effect.

SMILES | DT40 TDP1 CPT | ClpP mod | TDP1 block | DT40 TDP1 no CPT
COc1ccc(OCc2cc(C(=O)NC(C)Cc3ccccn3)no2)c(Cl)c1 (centres undefined) | ? | -2% | 2% | ?
N#Cc1c(-c2ccccc2)no[n+]1[O-] | . | . | 10%[56.1 µM] | .
CCOC(=O)C1(CCCc2ccccc2)CCN(C(=O)c2cncs2)CC1 | 18µM* | -2% | 0% | 23µM*
C[C@H](NC(=O)OC(C)(C)C)[C@@H](O)c1ccco1 | 1% | -2% | . | -11%
CCCCc1c(-c2ccc(F)cc2F)ncn1CCc1ccccc1OC | 23µM* | -1% | . | 26µM*
CN(C(=O)c1cccs1)c1ccccc1C(=O)O | -6% | 20µM* | 2% | -7%
CC(C)Cc1nc2cc(NS(=O)(=O)N(C)C)cc(C(=O)N3CCSCC3)c2n1C | -3%[9.04 µM] | . | . | 2%
Cn1c(-c2ccc3c(c2)OCO3)cnc1NCc1ccccc1 | 21µM* | -21% | 0% | ?
COc1ccccc1N1C(=O)c2ccc(C(=O)Nc3nccs3)cc2C1=O | 21% | . | 2% | -11%
CCn1cc(C(=O)O)c(=O)c2cc(F)c(N3CCN(C(=S)NC(=O)c4cccc(F)c4)CC3)cc21 | ? | . | 4% | -4%
O=C(Cc1cc2ccccc2o1)NCc1ccc(F)cc1 | 21µM* | 4% | . | 23µM*
Nc1c(C(=O)NCc2ccco2)sc2nc(N3CCOCC3)c3c(c12)CCCC3 | ? | ? | 8% | ?
CCc1cc(C(=O)N/N=C/c2ccc(O)cc2)c2ccccc2n1 | -27% | . | -13% | 8.2µM*
c1ncc(CCCC2CCNCC2)[nH]1 | . | . | 3% | .
Cc1nc2ccccc2c2oc(C(=O)N3CCC(C)CC3)cc12 | ? | -1% | 4% | ?
CCc1ccc(C2N=C(N)Nc3nc4ccccc4n32)cc1 (centres undefined) | 16µM* | -1% | 7% | 18µM*
CC1(C)OC(=O)C2=C(C[C@@H](C3CCCCC3)O[C@H]2c2ccc(Cl)cc2)O1 | ? | -1% | . | ?
CCSc1nnc(NC(=O)C(CC)(C(F)(F)F)C(F)(F)F)s1 | ? | 1% | 2% | 18µM*
CN1CCN(c2ccc(S(=O)(=O)N3CCOCC3)cc2NC(=O)COc2ccc(C#N)cc2)CC1 | -10% | -3% | . | 0%
COc1ccc(CCNC(=O)Cn2c(=O)n(-c3cc(F)ccc3F)c(=O)c3sccc32)cc1OC | ? | 0% | 3% | 15µM*
C[C@@H]1CCCCO[C@H](CN(C)S(=O)(=O)c2ccccc2)[C@@H](C)CN([C@H](C)CO)C(=O)c2cc(NC(=O)Cc3ccccc3)ccc2O1 | 21µM* | 0% | . | ?
Cc1ccc(C(O)(COC(=O)C(C)C)COC(=O)C(C)C)c(O)c1 | 4.6µM* | -3% | -14% | 3.7µM*
Cc1noc(C)c1COc1ccc(C(=O)N2CCN(S(=O)(=O)c3ccccc3)CC2)cc1 | ? | -1% | 3% | ?
C1CCCNCC1 | . | . | 7% | .
CCOC(=O)C(=CNc1ccc(N2CCCCC2)c(S(=O)(=O)Nc2ccccc2OC)c1)C(=O)OCC | 3.7µM* | 18µM* | . | 5.8µM*
SMILES | DT40 TDP1 CPT | ClpP mod | TDP1 block | DT40 TDP1 no CPT
Nn1cnnc1N/N=C/c1ccc(Cl)c([N+](=O)[O-])c1 | -30% | . | 7% | -20%
CCOC(=O)c1c(CN2CCCCC2)oc2ccc(O)cc12 | ? | 28µM* | 0% | ?
COCCCNC(=S)N1CCN(c2nc(-c3ccccc3)cs2)CC1 | 16µM* | -1% | . | 12µM*
Cc1ccccc1OCc1nnc(SCC(=O)O)n1Cc1ccccc1 | ? | . | . | -17%
Cc1cc2c(cc1C)NC(CC(=O)Nc1ccccc1)C(=O)N2 (centres undefined) | 16µM* | 4% | . | 26µM*
CC(=O)c1cccc(NC(=O)C2(C)Cc3c(-c4cccc(C(F)(F)F)c4)ccnc3O2)c1 (centres undefined) | 16µM* | 0% | . | 23µM*
CCOc1cc(N2CCOCC2)c(OCC)cc1NC(=O)c1ccc(NC(C)=O)cc1 | -14% | -3% | 1% | -28%
COc1ccccc1C(=O)Nc1nc(-c2ccccc2)ns1 | -29% | -3% | 2% | 23µM*
Cc1ccccc1C(=O)OCC(=O)NCc1ccco1 | -6% | -1% | ? | -8%
C1=Cc2ccccc2/C1=C/c1ccc2c(c1)OCO2 | -13% | -1% | . | -21%
Cc1ccc(CN2CCC(CNC(=O)c3cc4ccc5cccnc5c4[nH]3)CC2)cc1 | 16µM* | 0% | 7% | 16µM*
O=C(NC(=S)NCCC1=CCCCC1)c1ccccc1Br | ? | . | 0% | 16µM*
Cc1cc(C)n(-c2nnc(Nc3ccc(C(C)C)cc3)c3ccccc23)n1 | ? | -18% | -1% | ?
Cc1ncc(CO)c2cc(C(=O)Nc3ccccc3Cl)c(=Nc3cccc(C(N)=O)c3)oc12 | -14% | 2% | . | -4%
Cc1ccccc1NC(=O)C1C2CCCC1C2c1ccccc1 (centres undefined) | 18µM* | 0% | 4% | ?
COc1ccc(CN2C(=O)N(c3cccc(C)c3)C(=O)C2CC(=O)Nc2ccc(F)cc2)cc1OC (centres undefined) | -15% | 1% | 1% | ?
COc1cc(C)ccc1S(=O)(=O)NC(=O)C1(C)CCN1C(=O)c1ccc(C(F)(F)F)nc1C (centres undefined) | 6% | 0% | . | 13%
NC(=O)CC(NC(=O)Cc1cccc2ccccc12)c1ccc(N2CCC(Cc3ccccc3)CC2)c([N+](=O)[O-])c1 (centres undefined) | -29% | 0% | . | ?
Cc1cccc(-n2c(C)nc3c(cnn3-c3ccc(F)cc3)c2=O)c1 | 18µM* | 1% | 7% | 9.2µM*
CCC(C)(C)C(=O)OC1CC(C)C=C2C=CC(C)C(CCC3CC(O)CC(=O)O3)C21 (centres undefined) | 26µM* | . | 15%[56.1 µM] | 21µM*
COc1cc(NC(=O)C(CC(C)C)N2Cc3ccccc3C2=O)cc(OC)c1 (centres undefined) | -15% | -3% | 9% | ?
CCc1noc(C)c1C(=O)OCC(=O)NCc1ccccc1 | -13% | 1% | -3%[56.1 µM] | -7%
CCSc1nnc(Cn2c(=O)sc3ccccc32)n1C | 13µM* | -1% | 8% | -14%
CCOC(=O)C1(Cc2ccc(OC)cc2)CCN(C(=O)CCN2CCCC2=O)CC1 | -11% | -5% | 3% | -8%
CCOC(=O)c1cnc2ccc(C)cc2c1Nc1ccc(OCc2ccccc2Cl)cc1 | ? | 0% | . | 23µM*
